Test [1] addresses human Retinoid X Receptor beta (RXRb), RXRB (gene 6257) (UniProt P28702). As to the kind of experiment: ATG_RXRb_TRANS: Attagene TRANS-FACTORIAL HepG2 Assay for human Retinoid X Receptor beta (RXRb) (AID 2283013). The procedure, abridged: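 HepG2 cells transiently transfected with multiplexed reporter units driven by GAL4-UAS and exogenous chimeric NR-Gal4 proteins; treated 24 h. Reporter mRNA measured by RT-PCR, 6-FAM labelling and capillary electrophoresis; gain-of-signal fitted versus DMSO baseline.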

For test [2], the target named is human Thyroid Receptor alpha (THRa1), THRA (gene 7067) (UniProt P10827). In words: ATG_THRa1_TRANS: Attagene TRANS-FACTORIAL HepG2 Assay for human Thyroid Receptor alpha (THRa1) (AID 2283014). In outline:
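Reporter transcript induction, read by capillary electrophoresis of 6-FAM-labelled RT-PCR products, reflects activity of a transfected THRa1-Gal4 fusion in HepG2 liver cells. Cells were dosed for 24 h; activity was fitted in the positive direction against DMSO.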

The target of test [3] is human Vitamin D Receptor (VDR), VDR (gene 7421) (UniProt P11473). In words: ATG_VDR_TRANS: Attagene TRANS-FACTORIAL HepG2 Assay for human Vitamin D Receptor (VDR) (AID 2283022). The procedure, abridged:
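Steps: transfect HepG2 with GAL4-UAS-driven reporter constructs; dose compounds 24 h; isolate RNA, reverse-transcribe, PCR-amplify with 6-FAM-labelled primer extension and HpaI digestion; quantify fragments by capillary electrophoresis relative to DMSO.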

Read-out in test [4]: E-selectin (Homo sapiens) (UniProt P16581)
As to the kind of experiment: BSK_3C_Eselectin: BioMAP Diversity Plus: 3C Assay for Eselectin Biomarker Activity (AID 2283015; active = hit-call score of the fitted dose curve at least 0.9, where 1 is the maximum; inactive = score below 0.9;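 for outcome: cell surface E-selectin protein quantified by ELISA 24 h after dosing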). To be noted: primary human endothelial cells (HUVEC); actives raise or lower the signal. The procedure, abridged:
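ELISA read-out of E-selectin on endothelial monolayers after 24 h chemical treatment. Human umbilical vein primary cells served as the system, with DMSO defining baseline activity for bidirectional fitting.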

Read-out in test [5]: Interleukin-1 alpha (IL1a), IL1A (gene 3552)
In words: BSK_BE3C_IL1a: BioMAP Diversity Plus: BE3C Assay for Interleukin-1 alpha (IL1a) Biomarker Activity (AID 2283016; active = hit-call score of the fitted dose curve at least 0.9, where 1 is the maximum; inactive = score below 0.9). To be noted: primary human bronchial epithelial cells; actives raise or lower the signal. In outline:
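Human primary bronchial epithelial cells (BE3C system) were dosed with compound and IL-1a measured by ELISA 24 h later. Activity was fitted bidirectionally against DMSO baseline; cytotoxicity was tracked in parallel cultures by SRB total-protein staining.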

Read-out in test [6]: Monocyte Chemoattractant Protein-1 (MCP1), CCL2 (gene 6347)
As to the kind of experiment: BSK_3C_MCP1: BioMAP Diversity Plus: 3C Assay for Monocyte Chemoattractant Protein-1 (MCP1) Biomarker Activity (AID 2283017; active = hit-call score of the fitted dose curve at least 0.9, where 1 is the maximum; inactive = score below 0.9). To be noted: primary human endothelial cells (HUVEC); actives raise or lower the signal. The procedure, abridged: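 ELISA read-out of MCP-1 from human umbilical vein endothelial cell cultures harvested 24 h post-dosing. Gain or loss of signal was fitted relative to DMSO.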

Read-out in test [7]: Monocyte Chemoattractant Protein-1 (MCP1), CCL2 (gene 6347)
As to the kind of experiment: BSK_4H_MCP1: BioMAP Diversity Plus: 4H Assay for Monocyte Chemoattractant Protein-1 (MCP1) Biomarker Activity (AID 2283018; active = hit-call score of the fitted dose curve at least 0.9, where 1 is the maximum; inactive = score below 0.9). To be noted: primary human endothelial cells (HUVEC); actives raise or lower the signal. The procedure, abridged: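 Human umbilical vein endothelial cells (4H system) dosed with chemical; MCP-1 measured by ELISA 24 h after dosing. Bidirectional curve fitting against DMSO negative control as baseline; parallel SRB total-protein staining tracks overt cytotoxicity.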

Read-out in test [8]: Human Leukocyte Antigen - DR isotype (HLADR), HLA-DRA (gene 3122)
As to the kind of experiment: BSK_3C_HLADR: BioMAP Diversity Plus: 3C Assay for Human Leukocyte Antigen - DR isotype (HLADR) Biomarker Activity (AID 2283019; active = hit-call score of the fitted dose curve at least 0.9, where 1 is the maximum; inactive = score below 0.9;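 for outcome: ELISA of cell-surface HLA-DR on HUVEC 24 h after dosing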). To be noted: primary human endothelial cells (HUVEC); actives raise or lower the signal. In outline:
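ELISA readout of surface HLA-DR on human umbilical vein endothelium, taken 24 h after chemical treatment. Gain- and loss-of-signal were both fitted relative to DMSO.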

Read-out in test [9]: Interleukin-8 (IL8), CXCL8 (gene 3576)
As to the kind of experiment: BSK_3C_IL8: BioMAP Diversity Plus: 3C Assay for Interleukin-8 (IL8) Biomarker Activity (AID 2283020; active = hit-call score of the fitted dose curve at least 0.9, where 1 is the maximum; inactive = score below 0.9). To be noted: primary human endothelial cells (HUVEC); actives raise or lower the signal. The procedure, abridged: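 Primary human umbilical vein endothelial cells (3C system) were exposed to test chemical for 24 h, then IL-8 was quantified by ELISA. Responses were fitted bidirectionally against DMSO vehicle as baseline.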

Test [10] is described as follows: BSK_3C_SRB: Viability Assessment in the BioMAP Diversity Plus: 3C Assay (AID 2283023; active = hit-call score of the fitted dose curve at least 0.9, where 1 is the maximum; inactive = score below 0.9;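 note: fitted both ways against DMSO so a hit may be signal rise or drop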). To be noted: primary human endothelial cells (HUVEC). The procedure, abridged:
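Absorbance at 560 nm of sulforhodamine B-stained (0.1%) total protein served as a cytotoxicity readout in human umbilical vein endothelial cells, 24 h after chemical treatment. Signal was fitted bidirectionally relative to DMSO.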

Read-out in test [11]: Matrix Metallopeptidase 1 (MMP1), MMP1 (gene 4312)
As to the kind of experiment: BSK_BE3C_MMP1: BioMAP Diversity Plus: BE3C Assay for Matrix Metallopeptidase 1 (MMP1) Biomarker Activity (AID 2283024; active = hit-call score of the fitted dose curve at least 0.9, where 1 is the maximum; inactive = score below 0.9). To be noted: primary human bronchial epithelial cells; actives raise or lower the signal. The procedure, abridged:
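Primary human bronchial epithelial cells were dosed with test chemicals, and MMP1 levels were measured by ELISA 24 h later. Data were fitted bidirectionally against DMSO as the negative control and activity baseline.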

Read-out in test [12]: Pselectin, SELP (gene 6403)
As to the kind of experiment: BSK_4H_Pselectin: BioMAP Diversity Plus: 4H Assay for Pselectin Biomarker Activity (AID 2283026; active = hit-call score of the fitted dose curve at least 0.9, where 1 is the maximum; inactive = score below 0.9). To be noted: primary human endothelial cells (HUVEC); actives raise or lower the signal. In outline: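 Primary human umbilical vein endothelial cells were exposed to test chemical for 24 h, then cell-surface P-selectin was quantified by ELISA. Activity was fitted bidirectionally against DMSO as negative control and baseline.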

Test [13] in a line: BSK_4H_SRB: Viability Assessment in the BioMAP Diversity Plus: 4H Assay (AID 2283027; active = hit-call score of the fitted dose curve at least 0.9, where 1 is the maximum; inactive = score below 0.9;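 note: cells exposed to compound for 24 h before staining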;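 for AC50: curves fitted both ways versus DMSO so AC50 may be loss or gain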). To be noted: primary human endothelial cells (HUVEC). The procedure, abridged:
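Absorbance at 560 nm of SRB-stained total protein served as the viability read-out in confluent primary human umbilical vein endothelium 24 h after chemical treatment. Curves were fitted bidirectionally against DMSO as negative control.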

The nature of test [14]: BSK_BE3C_SRB: Viability Assessment in the BioMAP Diversity Plus: BE3C Assay (AID 2283028; active = hit-call score of the fitted dose curve at least 0.9, where 1 is the maximum; inactive = score below 0.9). To be noted: primary human bronchial epithelial cells. In outline: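 Cells (human bronchial epithelial, primary) are treated with chemicals, and after 24 h the parallel cultures are fixed in 10% TCA. These are then stained with 0.1% SRB and read at 560 nm. Gain or loss of signal is fitted relative to DMSO.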

Read-out in test [15]: Thrombomodulin, THBD (gene 7056)
In words: BSK_3C_Thrombomodulin: BioMAP Diversity Plus: 3C Assay for Thrombomodulin Biomarker Activity (AID 2283029; active = hit-call score of the fitted dose curve at least 0.9, where 1 is the maximum; inactive = score below 0.9). To be noted: primary human endothelial cells (HUVEC); actives raise or lower the signal. The procedure, abridged:
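Primary human umbilical vein endothelial cells (3C system) were exposed to chemical for 24 h, then thrombomodulin levels were measured by ELISA. Activity was fitted bidirectionally against the DMSO negative control as baseline.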

Read-out in test [16]: Urokinase-type plasminogen activator receptor (uPAR), PLAUR (gene 5329)
As to the kind of experiment: BSK_4H_uPAR: BioMAP Diversity Plus: 4H Assay for Urokinase-type plasminogen activator receptor (uPAR) Biomarker Activity (AID 2283030; active = hit-call score of the fitted dose curve at least 0.9, where 1 is the maximum; inactive = score below 0.9). To be noted: primary human endothelial cells (HUVEC); actives raise or lower the signal. The procedure, abridged: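 Cell-surface uPAR ELISA signal, measured 24 h after dosing human umbilical vein endothelial cells, was analyzed with bidirectional fitting relative to DMSO. Parallel SRB staining of total protein tracked overt cytotoxicity.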

Read-out in test [17]: Vascular endothelial growth factor receptor 2 (Homo sapiens) (UniProt P35968)
In words: BSK_4H_VEGFRII: BioMAP Diversity Plus: 4H Assay for Vascular endothelial growth factor receptor 2 (VEGFR2) Biomarker Activity (AID 2283031; active = hit-call score of the fitted dose curve at least 0.9, where 1 is the maximum; inactive = score below 0.9;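 for AC50: cell-surface VEGFR2 protein level quantified by ELISA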). To be noted: primary human endothelial cells (HUVEC); actives raise or lower the signal. The procedure, abridged: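 ELISA read-out of VEGFRII in primary human umbilical vein endothelium, taken 24 h after chemical treatment. Responses are expressed relative to DMSO, with bidirectional fitting.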

Read-out in test [18]: Human Leukocyte Antigen - DR isotype (HLADR), HLA-DRA (gene 3122)
In words: BSK_BE3C_HLADR: BioMAP Diversity Plus: BE3C Assay for Human Leukocyte Antigen - DR isotype (HLADR) Biomarker Activity (AID 2283032; active = hit-call score of the fitted dose curve at least 0.9, where 1 is the maximum; inactive = score below 0.9). To be noted: primary human bronchial epithelial cells; actives raise or lower the signal. The procedure, abridged: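 Human primary bronchial epithelial cells in the BE3C system were exposed to chemicals for 24 h, after which HLA-DR levels were quantified by ELISA. Activity was fitted bidirectionally, gain or loss of signal, against DMSO as negative control and baseline.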

The AC50 is the concentration giving half of the maximal activity seen.

Records with an inconclusive call do not appear. Active and inactive are the calls of the source. Rule for the calls, unless noted: active = hit-call score of the fitted dose curve at least 0.9, where 1 is the maximum; inconclusive = response in the unintended direction; inactive = score below 0.9.

Sequence of human Vitamin D Receptor (VDR), VDR (gene 7421) (P11473 whole entry, looked up, the tested form may be a part): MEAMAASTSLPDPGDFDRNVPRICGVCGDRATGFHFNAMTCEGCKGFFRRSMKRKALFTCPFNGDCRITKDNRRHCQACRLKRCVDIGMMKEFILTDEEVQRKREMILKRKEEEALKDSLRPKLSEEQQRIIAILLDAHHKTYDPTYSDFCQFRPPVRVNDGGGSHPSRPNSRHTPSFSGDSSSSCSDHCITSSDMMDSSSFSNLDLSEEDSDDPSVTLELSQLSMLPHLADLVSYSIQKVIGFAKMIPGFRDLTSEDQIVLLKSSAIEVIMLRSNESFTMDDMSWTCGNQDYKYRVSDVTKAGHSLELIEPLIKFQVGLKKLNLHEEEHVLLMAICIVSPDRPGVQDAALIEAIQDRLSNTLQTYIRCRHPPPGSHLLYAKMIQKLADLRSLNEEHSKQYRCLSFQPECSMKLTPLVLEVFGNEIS
Sequence of E-selectin (Homo sapiens) (P16581 whole entry, looked up): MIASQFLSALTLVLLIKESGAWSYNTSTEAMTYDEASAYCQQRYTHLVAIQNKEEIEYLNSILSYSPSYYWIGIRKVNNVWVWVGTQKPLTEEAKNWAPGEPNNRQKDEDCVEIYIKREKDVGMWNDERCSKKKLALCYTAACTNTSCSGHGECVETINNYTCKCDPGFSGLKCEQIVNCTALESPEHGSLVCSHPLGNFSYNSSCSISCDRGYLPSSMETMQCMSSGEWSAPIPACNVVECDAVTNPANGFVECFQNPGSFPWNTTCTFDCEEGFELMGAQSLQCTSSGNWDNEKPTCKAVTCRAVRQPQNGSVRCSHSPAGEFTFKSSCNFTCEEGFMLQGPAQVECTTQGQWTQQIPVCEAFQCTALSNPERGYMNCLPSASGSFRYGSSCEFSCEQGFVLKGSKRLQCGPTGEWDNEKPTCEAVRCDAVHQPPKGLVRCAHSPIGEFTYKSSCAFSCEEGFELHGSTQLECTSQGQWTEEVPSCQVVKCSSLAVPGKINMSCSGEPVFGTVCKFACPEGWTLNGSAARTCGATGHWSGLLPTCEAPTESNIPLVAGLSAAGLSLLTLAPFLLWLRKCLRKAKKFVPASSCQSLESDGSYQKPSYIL
Sequence of human Retinoid X Receptor beta (RXRb), RXRB (gene 6257) (P28702 whole entry, looked up, the tested form may be a part): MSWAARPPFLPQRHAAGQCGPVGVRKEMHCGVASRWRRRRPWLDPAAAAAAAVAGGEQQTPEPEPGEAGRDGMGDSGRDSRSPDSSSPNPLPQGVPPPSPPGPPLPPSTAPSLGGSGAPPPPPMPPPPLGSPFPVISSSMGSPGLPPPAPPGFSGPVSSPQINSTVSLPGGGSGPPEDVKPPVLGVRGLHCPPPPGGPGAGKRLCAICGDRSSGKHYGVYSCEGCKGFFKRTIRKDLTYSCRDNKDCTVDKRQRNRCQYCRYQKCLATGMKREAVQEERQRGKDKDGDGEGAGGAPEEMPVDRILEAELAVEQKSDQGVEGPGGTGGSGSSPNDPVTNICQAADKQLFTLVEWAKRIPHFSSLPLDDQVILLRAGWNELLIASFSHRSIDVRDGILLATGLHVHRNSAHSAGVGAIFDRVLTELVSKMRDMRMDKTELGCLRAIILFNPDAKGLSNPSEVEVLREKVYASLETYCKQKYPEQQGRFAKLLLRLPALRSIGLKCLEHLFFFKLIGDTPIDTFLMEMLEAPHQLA
Sequence of human Thyroid Receptor alpha (THRa1), THRA (gene 7067) (P10827 whole entry, looked up, the tested form may be a part): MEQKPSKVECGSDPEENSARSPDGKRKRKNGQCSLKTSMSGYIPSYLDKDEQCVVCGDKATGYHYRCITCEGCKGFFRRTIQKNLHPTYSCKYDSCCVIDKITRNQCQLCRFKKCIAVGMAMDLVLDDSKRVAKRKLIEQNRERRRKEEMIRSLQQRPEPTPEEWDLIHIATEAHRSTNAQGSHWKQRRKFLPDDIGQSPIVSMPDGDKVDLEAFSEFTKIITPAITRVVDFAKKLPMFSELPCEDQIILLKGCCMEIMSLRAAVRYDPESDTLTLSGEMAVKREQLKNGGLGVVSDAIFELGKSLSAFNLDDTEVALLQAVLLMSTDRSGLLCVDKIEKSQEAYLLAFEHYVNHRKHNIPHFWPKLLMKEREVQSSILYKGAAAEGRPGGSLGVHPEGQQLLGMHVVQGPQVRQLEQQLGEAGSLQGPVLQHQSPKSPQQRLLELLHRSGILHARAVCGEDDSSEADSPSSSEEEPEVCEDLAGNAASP

As to `C/C=C(\C)C(=O)OCc1ccccc1`, the result in [1], in test [2] and in test [3] was inactive.

As for `CC(C)OP(=O)(CP(=O)(OC(C)C)OC(C)C)OC(C)C`, the molecule was called inactive in [1], in test [2] and in [3].

`O=C(COc1ccc(Cl)cc1)N1CCN(Cc2ccc3c(c2)OCO3)CC1`: the molecule was called inactive in test [1], in test [2] and in test [3].

Consider `COc1nc(C)nc(N)n1`, for which the molecule was classed as inactive in test [1], in test [2] and in test [3].

For the molecule `CC(C)(C)C(=O)c1ccccc1`, the molecule was classed as inactive in [1], in test [2] and in test [3].

As to `C=C[Si](OCC)(OCC)OCC`, the call in test [1], in test [4], in test [5], in test [6], in [7] and in test [8] was inactive. Besides, the outcome in [9], in test [3], in test [10], in test [11], in test [12] and in [13] was inactive. Also, the outcome in [14], in test [15], in test [16] and in [17] was inactive.

Turning to `CC(C)c1ccc(C(C)C)cc1`, the AC50 in test [1] is 66.5 µM (active); in test [4] it was 36.1 µM (active); in test [5], 29.1 µM (active); in test [6], 36.8 µM (active); in test [7], 29.9 µM (active); in [8] it was 34.6 µM (active). In addition, the AC50 is 30.5 µM (active) in test [10]; 31 µM (active) in test [12]; 30.7 µM (active) in test [13]; 30.9 µM (active) in [16]; 33.3 µM (active) in test [17]. Moreover, the call in test [2], in [9], in test [3], in test [11], in test [14] and in [15] was inactive.

With `OC1C(O)C(O)C(O)C(O)C1O` (stereo not drawn), the call in test [1], in test [2] and in test [3] was inactive.

As for `O=C(O)c1cn(-c2ccc(F)cc2)c2cc(N3CCNCC3)c(F)cc2c1=O`, the molecule was called inactive in test [1], in test [2], in test [4], in [5], in test [6] and in [7]. The result in test [8], in test [9], in test [10], in [11], in test [12] and in test [13] was inactive. The result in test [14], in test [15], in [16], in test [17] and in [18] was inactive.

As for `CC(C)(C#N)c1cc(Cn2cncn2)cc(C(C)(C)C#N)c1`, the call in [1] and in [3] was inactive.

As for `C[C@H]1C[C@H]2[C@@H]3CCC4=CC(=O)C=C[C@]4(C)[C@@]3(F)[C@@H](O)C[C@]2(C)[C@@]1(O)C(=O)COP(=O)(O)O`, the molecule was classed as inactive in [1] and in [3].

Regarding `CC(=O)c1c(C)cc(C(C)(C)C)cc1C`, the AC50 in [1] was 31.4 µM (active). The molecule was called inactive in test [2] and in test [3].

Turning to `Cc1c(Cl)c(=O)oc2cc(O)ccc12`, the molecule was called inactive in [1], in test [2] and in [3].

For `CN1[C@@H]2CC(OC(=O)[C@H](CO)c3ccccc3)C[C@H]1[C@@H]1O[C@@H]12` (stereo partly drawn), the AC50 in [1] was 160 µM (active). Further, the call in [2] and in [3] was inactive.

For the molecule `CCCCCCCCCCCCCCCC(=O)O`, the result in test [1] and in test [3] was inactive.

Regarding `CCCCCCCCCCCCCCCC(=O)OC[C@H](O)[C@H]1OC(=O)C(O)=C1O`, the result in [1], in test [2] and in [3] was inactive.

Take `C=CC(=O)OCC(O)COc1ccccc1` (stereo not drawn): the result in [1], in test [2] and in test [3] was inactive.

Consider `CC(=O)OCc1ccc2c(c1)OCO2`, for which the call in [1] and in test [3] was inactive.

With `O=C1c2ccccc2C(=O)N1SC1CCCCC1`, in test [1], the AC50 is 44.4 µM (active). The call in test [3] was inactive.

For the origin of these results see PubChem BioAssay (EPA / NIEHS).
